Numbering of substitutions follows the chain as printed. Whole data set: some 24,000 sequences, median “enrichment r” near 0.99, cut for the highest 2% near 3.7. The entries come from a sample that favours the highest values as a whole.
T1: UNK ZnF1-3 (human, UniProt Q9C0B0 31-174)
T1 sequence: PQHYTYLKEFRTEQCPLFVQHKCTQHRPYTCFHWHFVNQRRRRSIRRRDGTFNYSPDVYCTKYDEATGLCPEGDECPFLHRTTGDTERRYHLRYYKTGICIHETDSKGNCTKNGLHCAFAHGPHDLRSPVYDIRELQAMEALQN

B1: chr7:54825262:54825263:-_ENSG00000132432_ENST00000352861|hu_hu|hu_hu_hu_mus_False|48_98 (ssRNA)
RNA: GGGAGUUCUACAGUCCGACGAUCCUGCCGGCUGGGCACAAACUGCAGCAUUACCUGAUCCAUGUUUGUUGGAUGGCGGAUUGAGAGUGCCAGGGACCGUAGCUCAGGAGAGAACCGAGCCCAACGGAACCGGAAGCUGGCAACCAACAGAGGAUUGAGCAUCA
B2: chr3:95023916:95023917:-_ENSMUSG00000053192_ENSMUST00000065482|mus_mus|FALSE|FALSE (ssRNA)
RNA: GGGAGUUCUACAGUCCGACGAUCUAAAUAAAUAAAUAAAUAAAUAUAGAUAGAUAAAUAAGUACGUACAUACAUACAAACCUACAAUUCAAUUGGCAGAUUCAUCAGCACCACCAGCACAAUAGAGGGAAGAGAACAAGAUUACAACAGAGGAUUGAGCAUCA
B3: chr3:95023916:95023917:-_ENSMUSG00000053192_ENSMUST00000065482|mus_mus|motif|central (ssRNA)
RNA: B2 RNA with U82G, A83G
B4: chr17:64801638:64801639:+_ENSG00000154229_ENST00000413366|hu_mus|hu_hu_hu_mus_False|78_78 (ssRNA)
RNA: GGGAGUUCUACAGUCCGACGAUCUAUAUAUAUAUAUACAUAUGUACACAUAUAUAGUAAGAGCCUAGUUAAACGUGUAAAGUAGCCAUUCAUUUUUAAAAUUACAUCUACAUUAAAAAAUUAAUAUAUCUGAUAGAGUGCCAGCAACAGAGGAUUGAGCAUCA
B5: chr1:34870196:34870197:-_ENSMUSG00000037503_ENSMUST00000047534|mus_hu|motif|central (ssRNA)
RNA: GGGAGUUCUACAGUCCGACGAUCAUCUGAGCUCAUCUCAUCAGAUUGCAUAAAAAAUUAAAAUAGUAUCAAUUGACACCGGACUGAACUGGCUCAGGAUGGAAAUUCCAUUCCUUGGCAUGGAUACGUAAGUUCAAUGCAGAGCAACAGAGGAUUGAGCAUCA
B6: chr3:148802587:148802588:-_ENSG00000071794_ENST00000310053|hu_mus|hu_hu_hu_mus_False|28_38 (ssRNA)
RNA: GGGAGUUCUACAGUCCGACGAUCUCCAACAACUUGUCCUCUCAUAGUUCCAAAUAAAACCAAAUCUUGCUCUUCAUCACUCGUUAGGAAGUCAUCUGGAGGGAUAACAUCUUGGAAUUCAAAAUGUGGCAAGAAAGUUGAGUACAACAGAGGAUUGAGCAUCA
B7: 17587070_17598549_148_CDS_ENSMUSG00000015733_ENSMUST00000015877|mouse|control|control (ssRNA)
RNA: GGGAGUUCUACAGUCCGACGAUCGUGAAUGAUGAAUUUUGCUGCUAUACGAACCUUCUCCUCAUCGGACAACUGCUCCUCCAGAUCCGCCAUCUUCCUUCUGGCGACAGACCGUGGCGCUGGUGGCAGCAGCGGCCACCUGACCAACAGAGGAUUGAGCAUCA
B8: 33058320_33060047_1444_CDS_ENSG00000170266_ENST00000307363|human|control|control (ssRNA)
RNA: GGGAGUUCUACAGUCCGACGAUCUCCCUGGGGGAUCCCAUCCACAGCAACAUAUGCUCGAUCGUGGACUCCAUUGAGGGGUGAAGAGAGAGGUGCUGGGUUGCUGCAAUCUUGAGGAAGUGUUGUCCGGUACAGCACAAACCCCAACAGAGGAUUGAGCAUCA
B9: chr5:145543945:145543946:-_ENSG00000133706_ENST00000545646|hu_hu|hu_hu_hu_mus_True|18_98 (ssRNA)
RNA: GGGAGUUCUACAGUCCGACGAUCCUGAACGGCCAGUGGCGGGAAAUAAUCAAGCCAGUGCUCUGCUUCAGAAAACUUCACUAUGUCGUCAUCAGAGAGCCCAAGGGAUUUCAUAAUGCCCCACUGGUACUUAGAAGAUCCUGCCAACAGAGGAUUGAGCAUCA
B10: 74491169_74493004_2024_3pUTR_ENSMUSG00000020745_ENSMUST00000021091|mouse|control|control (ssRNA)
RNA: GGGAGUUCUACAGUCCGACGAUCAUCAACGGCACUCCCACACCUUUACUGUUUGAUCUACACUGCCAGUAACCACAUAGGGUGCCGUCUUAUGGAAAUCCAAGGAGGUAACAAAGUGUUCAUGCGCAUUGAGGGUCUUCAUGCCAACAGAGGAUUGAGCAUCA
B11: chr10:36858571:36858572:-_ENSMUSG00000069662_ENSMUST00000092584|mus_mus|FALSE|FALSE (ssRNA)
RNA: GGGAGUUCUACAGUCCGACGAUCAUAAAAAAUUUUUAGUCGAAGAGAUCAAAAAAGCAGCAGCGCAGGAAGGAGGGAAAAAGGUGGAAAAGUCGAGCACAAAAAAGGAGCCCAAGUGUAGUUUUUUUAAAAAAAGAAGUAAUACAACAGAGGAUUGAGCAUCA
B12: chr10:36858571:36858572:-_ENSMUSG00000069662_ENSMUST00000092584|mus_hu|FALSE|FALSE (ssRNA)
RNA: GGGAGUUCUACAGUCCGACGAUCAUAAAAAAAUUUUAGUCGAAGAGAUCAAAAAGCAGCAGCACAGGAGGGAGGGAAAAAGGGUGGAAAAGUCGAGCACAAAAAAAGGAGCCCAAGUGUAGUUCGAAAAAAAAAGAAGUAAUACAACAGAGGAUUGAGCAUCA
B13: 72182037_72182157_980_3pUTR_ENSG00000148730_ENST00000373218|human|control|control (ssRNA)
RNA: GGGAGUUCUACAGUCCGACGAUCCCAGAGGAAAGAAAGGAAGUGGACCUCAAAACAGUGUCACAGGGUAACGCUACCAGAGUUGCACAAGCUGUGCUCUGUCCCGAGGGACGAAUACCUCAAGGUAAAAGGGAAAGCAGCUCUCAACAGAGGAUUGAGCAUCA
B14: chr5:134790399:134790400:-_ENSMUSG00000060261_ENSMUST00000173341|mus_hu|FALSE|FALSE (ssRNA)
RNA: GGGAGUUCUACAGUCCGACGAUCGGGAGGCGAGAGGGGGCGAGGGGCCCGUGCGUGUCGGUCGCGCUCCUGUCACCGCCGCAUGGCCGCCCCGCAGGCAGGGCCUCGCUCAGCGCCUUGAUCCGAUCACUGGGGGACAGAGGCCAACAGAGGAUUGAGCAUCA
B15: chr22:19452774:19452775:-_ENSG00000070010_ENST00000399523|hu_hu|hu_hu_hu_mus_False|28_58 (ssRNA)
RNA: GGGAGUUCUACAGUCCGACGAUCCUUCUCAUUGUAGUUGAUAGCAAUCACAUCUCCAGUCGUCAGACAGGCGAAGUUCCUAAGUGCAUUUUCUAAUACCGCUUUAGGGUUGGUGAUAUCCAGGAAGUCUGGGCUCUGAGGCUGCAACAGAGGAUUGAGCAUCA
B16: chr2:42509997:42509998:+_ENSG00000143924_ENST00000318522|hu_hu|FALSE|FALSE (ssRNA)
RNA: GGGAGUUCUACAGUCCGACGAUCUCGCUGAGUUCUCUCCUCAUAAUUAAAUAGUACUACUACUGAUGCAAUGAAAUAAACUAUUUUCCCGGUCGGAAGAAGGUAAACAUUAGCUCUACAGUCCUUUCCUCGAUAACCAUAUGCCAACAGAGGAUUGAGCAUCA
B17: chr3:119456006:119456007:-_ENSMUSG00000028134_ENSMUST00000029780|mus_hu|FALSE|FALSE (ssRNA)
RNA: GGGAGUUCUACAGUCCGACGAUCAAUAUGAAGUACACGAGAAGGAGCACCAUCCAUUUUAUCUUCUCCUUUAAAUUUUUUACUAUCAUUACCAUUGGCUGUAACUACCAUGCUGCUCAUAUUAGAGUUCGGACUACUGAGAACCAACAGAGGAUUGAGCAUCA
B18: chr14:59855892:59855893:+_ENSMUSG00000035469_ENSMUST00000043227|mus_hu|motif|central (ssRNA)
RNA: GGGAGUUCUACAGUCCGACGAUCUUCCAUUAUUACAUUAGAUGAAAAAAUCAAUUCAAAUAAGAGUUGUCAUAUCCUGCGGUGAUUAACAAAAAAACAAGUAGAAAAAUAAGAGAGUGUAUUUAAAAAAAAUAAUCAAAUGCUCAACAGAGGAUUGAGCAUCA
B19: chr14:59855892:59855893:+_ENSMUSG00000035469_ENSMUST00000043227|mus_mus|motif|central (ssRNA)
RNA: GGGAGUUCUACAGUCCGACGAUCGCUUCCAUUAUUAUAUCAGAAGAAAACAUUAAUUUCAAUAAUAGUUUCUUGCUUUCGGUGAUUAUAACCAAAACCAAGUAGAAAAAUAAAAAGAUUGCAUUUAAAAAAAAUUUGCAAACCCAACAGAGGAUUGAGCAUCA
B20: 55555555_55559808_3342_CDS_ENSG00000115355_ENST00000336838|human|control|control (ssRNA)
RNA: GGGAGUUCUACAGUCCGACGAUCCAAAAGUUUAUACCUGUCAUCAGUACUUUGUUCAUCAUGUAAGAGUCGCUCCUUAUUUAACCCUAUCUUCUCAAGCUCAUGAGUUAAUUUUUCGAGAUCAUUGUUCAUCUGUUGGGUCUUCAACAGAGGAUUGAGCAUCA
B21: chr8:72542918:72542919:-_ENSMUSG00000031858_ENSMUST00000050561|mus_mus|FALSE|FALSE (ssRNA)
RNA: GGGAGUUCUACAGUCCGACGAUCAGCUAUCAAGCCAAGAGGAGCUGAGCUGGUCCCAUAACUGUCCUCCAUGGGAAAGCUAAAUAGCUGCCAGGAAGGAACCCUCUCAUUCAGGUCCAAUGGGACUUCUGCCUGAUGCUUAGGCAACAGAGGAUUGAGCAUCA
B22: chr7:141441981:141441982:+_ENSG00000106028_ENST00000265304|hu_mus|hu_hu_hu_mus_False|8_88 (ssRNA)
RNA: GGGAGUUCUACAGUCCGACGAUCCUCAUGUCUUACAAACUGACGAAGUACCUGUAACACAGGUCUUCGAAACAUGGCUUCUGUUUUUCUUACAACCUAAUCUUUAGGCUUUUCCUAAAGGAAAGAAUAACCCGAGCAAAAUGACAACAGAGGAUUGAGCAUCA

Each binder was assayed against T1, UNK ZnF1-3 (assay: nsRBNS (natural sequence RNA bind-n-seq); RBNS binding buffer (assumed for nsRBNS): 25 mM Tris pH 7.5, 150 mM KCl, 3 mM MgCl2, 0.01% Triton X-100, 500 ug/ml BSA, 20 U/ml SUPERase-In, 4 C; UNK is unkempt and MSI1 is Musashi-1; names of the RNAs are library labels; protein concentration not given here; high values mean tight binding).
For B1, the binding signal was 1.44 enrichment R. B2 was tested, and the binding signal was 7.35 enrichment R. In the case of B3, the binding signal is reported as 19.9 enrichment R. For B4, the binding signal was 1.53 enrichment R. Work on B5 yielded a binding signal of 1.43 enrichment R. B6 was tested, and the binding signal was 1.19 enrichment R. B7 gave a binding signal of 0.822 enrichment R. B8 gave a binding signal of 0.932 enrichment R. For B9, the binding signal was 0.932 enrichment R. Binder B10 has a binding signal of 0.744 enrichment R. Binder B11 has a binding signal of 11.7 enrichment R. For B12, the binding signal was 4.29 enrichment R. With B13 the binding signal was 0.893 enrichment R. B14 gave a binding signal of 0.997 enrichment R. In the case of B15, the binding signal is reported as 0.837 enrichment R. Binder B16 has a binding signal of 0.867 enrichment R. Work on B17 yielded a binding signal of 4.17 enrichment R. For B18, the binding signal was 6.68 enrichment R. Binder B19 has a binding signal of 4 enrichment R. Work on B20 yielded a binding signal of 0.637 enrichment R. Work on B21 yielded a binding signal of 1.1 enrichment R. B22 showed a binding signal of 0.719 enrichment R.
